Hits are enriched below; roughly 2.4% of the tested compounds scored in any of these assays.
TRHR PAM = allosteric enhancers of human TRH receptor; TRHR cells, fluo-8 calcium fluorescence, EC20 TRH enhancement; enhancement, % at 2 µM; 360,000 compounds, 0.66% hits; AID 493056; in the data active means enhancement above about 30%
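Enhancer read-out: after compound pinning and an initial kinetic agonist-mode read, an EC20 of TRH (10 nM final) was injected and fluo-8 calcium signal (Ex 480/Em 530) followed at 1 s/cycle for 100 cycles in TRHR-expressing cells.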
TRHR ag = agonists of human TRH receptor. TRHR cells, calcium flux fluo-8, FDSS agonist mode. activation, % at 2 µM. P34981. 360,000 compounds, 0.18% hits; in the data active means activation above about 30%
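Agonist-mode FDSS calcium read (Ex 480/Em 530, 1 s cycles) in 1536-well TRHR cells with fluo-8 dye, after 10-cycle baseline and 23 nL compound addition; TRH at EC20 (10 nM final) added afterwards for the enhancer phase.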
GLP1R inv ag = acts as inverse agonist at human GLP-1 receptor; HEK293 GLP-1R CRE-luciferase, luminescence, 24 h; GLP-1R form is constitutively active; Potency, µM (top dose mostly 38.3 µM), usual class: inhibitors; 410,000 compounds, 1.6% hits; AID 624417; further: nearly all actives have a fitted effect of over 55% in size
Target sequence (P43220 whole entry, looked up): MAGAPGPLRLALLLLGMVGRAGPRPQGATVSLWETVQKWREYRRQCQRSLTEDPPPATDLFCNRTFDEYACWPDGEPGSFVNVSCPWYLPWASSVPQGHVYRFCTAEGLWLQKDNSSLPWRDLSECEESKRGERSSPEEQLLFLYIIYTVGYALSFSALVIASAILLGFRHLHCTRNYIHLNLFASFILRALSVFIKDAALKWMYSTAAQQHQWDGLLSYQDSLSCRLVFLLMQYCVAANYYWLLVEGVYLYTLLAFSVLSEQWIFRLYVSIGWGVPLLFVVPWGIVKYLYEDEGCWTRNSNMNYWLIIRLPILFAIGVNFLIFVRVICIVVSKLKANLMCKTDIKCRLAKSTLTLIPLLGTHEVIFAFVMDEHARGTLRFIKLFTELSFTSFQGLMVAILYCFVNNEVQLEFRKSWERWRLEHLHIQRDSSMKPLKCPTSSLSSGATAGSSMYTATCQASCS
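Stable HEK293 clone (constitutively active GLP-1R + cAMP-response luciferase); 200 cells/uL plated, 12 h pre-culture, compound 24 hr, 37 deg C/5% CO2; detection reagent 12 min RT; luminescence.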
PTHR1 ag = agonists of human PTHR1 parathyroid hormone receptor; Q03431; HEK293 GP2 PTHR1 cells, GloSensor cAMP luminescence, 1 h; Potency, µM (top dose mostly 115 µM), usual class: activators; 410,000 compounds, 0.075% hits; AID 743266; further: nearly all actives have a fitted effect of over 55% in size
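HEK-293-derived GP2 cells expressing PTHR1 and a GloSensor cAMP reporter, 3,000/well, plated overnight, given luciferin plus IBMX (each 0.5 mM as added) for 1 h at 37 °C, then compound for 1 h at 37 °C. Luminescence was read after 15 min at room temperature.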
GLP-1R agonist = activates the human GLP-1 receptor. HEK293 GLP-1R CRE-luciferase, luminescence, 4-6 h; cells express a hypersensitive GLP-1R form. Potency, µM (top dose mostly 45.6 µM), most hits filed as activators. 380,000 compounds, 0.007% hits
HEK293 tox = cytotoxicity in counter-screen for GLP-1R inverse agonists. HEK293 cAMP-luciferase reporter cells, luminescence, 24 h. Potency, µM (highest dose often 38.3 µM), actives largely listed as inhibitors. 410,000 compounds, 0.13% hits;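 further: loss of luciferase light is scored as toxicity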
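1536-well qHTS counterscreen of the MLSMR; 200 cells/uL, 12 h pre-incubation, 23 nL cpd, 24 h at 37 deg C 5% CO2, luciferase detection reagent, 12 min RT, luminescence. Inhibition = undesired.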
Of the large screens only hits and unclear results are named; the others gave an inactive call. Unless noted, the call rests on the fitted dose curve; in most records, active means well fitted curve in the direction sought with a large enough effect; inconclusive means small, poorly fitted or top-dose-only effect, or another doubt; inactive means no such curve, though single readings can be large; an effect the other way counts as inactive or inconclusive.

CCC(CC)c1nnc(NC(=O)CC(C)c2ccccc2)s1 (stereo unspecified)	GLP1R inv ag 10µM
CCOC(=O)c1c(C)n(-c2ccc(C)cc2)c2c(C(C(C)=O)C(=O)O)c(Br)c(O)c(O)c12 (stereo unspecified)	HEK293 tox inconclusive
CC(C)c1nnc(NC(=O)c2nc(S(=O)(=O)Cc3ccccc3)ncc2Cl)s1	GLP1R inv ag inconclusive, HEK293 tox inconclusive
O=C1C=CC(=O)C2C1C1(Cl)C(Cl)=C(Cl)C2(Cl)C1(Cl)Cl (stereo unspecified)	GLP1R inv ag 3.2µM, HEK293 tox inconclusive (no result: TRHR PAM, TRHR ag)
COc1cc(CN2CCCC(C(=O)c3sccc3C)C2)cc(OC)c1O (stereo unspecified)	none
N#Cc1cc2c(nc1SCC(=O)Nc1ccc(C(F)(F)F)cc1)C1CCN2CC1	none (no result: GLP-1R agonist)
N#CC1=C(N)Oc2c(c(=O)oc3ccccc23)C1c1ccncc1 (stereo unspecified)	none
CCOP(=O)(OCC)OCC	none
COc1ccc(CNCCC(c2ccc(F)cc2)c2ccc(OC(C)C)cc2)cc1OC (stereo unspecified)	GLP1R inv ag 4µM, HEK293 tox inconclusive
OC(c1ccccc1)(c1ccccc1)C1CN2CCC1CC2 (stereo unspecified)	none
OC(COCc1ccc(Cl)cc1)CN1CC=C(c2ccccc2)CC1 (stereo unspecified)	GLP1R inv ag inconclusive, HEK293 tox inconclusive
Cc1ccc(N2C(=O)c3[nH]nc(-c4ccc(Cl)cc4)c3C2c2ccc(F)cc2)cc1 (stereo unspecified)	GLP1R inv ag inconclusive, HEK293 tox inconclusive
Cc1ccc(N(CCC#N)C(=O)CCl)cc1C	GLP1R inv ag 2.8µM, HEK293 tox inconclusive
CCOc1ccc(NC(=O)C2C3c4ccccc4C(c4ccccc43)C2C(=O)O)cc1 (stereo unspecified)	GLP1R inv ag inconclusive
CCN1/C(=C\C=C\C2=[N+](CC)c3ccccc3C2(C)C)C(C)(C)c2ccccc21	TRHR ag 124, GLP1R inv ag inconclusive, HEK293 tox inconclusive
CCc1ccc(NC(=O)c2ccc(F)c(S(=O)(=O)N3CCc4ccccc4C3)c2)cc1	GLP1R inv ag 8.9µM (no result: GLP-1R agonist)
COc1ccc(CN(CCc2c[nH]c3ccccc23)Cc2ccc(OC)cc2)cc1	GLP1R inv ag 10µM, HEK293 tox inconclusive (no result: TRHR PAM, TRHR ag)
Cc1ccsc1C(=O)C1CCCN(Cc2ccc(-n3cccn3)cc2)C1 (stereo unspecified)	GLP1R inv ag 10µM
OC(c1ccccc1)(c1ccc(Cl)cc1)C1CN2CCC1CC2 (stereo unspecified)	GLP1R inv ag 1.6µM, HEK293 tox inconclusive
O=[N+]([O-])c1ccc(NC2CCN(Cc3ccccc3)CC2)c2ccncc12	none
CCOC(=O)N(C)c1ccc(C(O)(C(=O)OCC)C(F)(F)F)cc1 (stereo unspecified)	GLP1R inv ag inconclusive
O=C(Nc1ccc(Br)cc1)c1ccc(Cl)c(S(=O)(=O)N2CCCCCC2)c1	none (no result: GLP-1R agonist)
Cc1ccsc1C(=O)C1CCCN(Cc2cccc(-n3cccn3)c2)C1 (stereo unspecified)	GLP1R inv ag 7.9µM
O=C(N/N=C/c1c(O)n(-c2cccc3ccccc23)c(=O)[nH]c1=O)c1ccncc1	none
CCOc1ccc(NC(=O)CN(c2ccc([N+](=O)[O-])cc2)S(=O)(=O)c2ccccc2)cc1	GLP1R inv ag 4µM, GLP-1R agonist inconclusive, HEK293 tox inconclusive
OC(CN1CC=C(c2ccccc2)CC1)c1ccccc1 (stereo unspecified)	TRHR PAM 35
O=C(Nc1ccc(Br)cc1)c1cccc(S(=O)(=O)N2CCc3ccccc32)c1	GLP1R inv ag 2µM (no result: GLP-1R agonist)
O=[N+]([O-])c1ccc(NC2CCCC2)c2ccncc12	TRHR PAM 35
CSc1ncc(C(=O)Nc2ccc(Cl)cc2C(=O)c2ccccc2)c(C)n1	none (no result: GLP-1R agonist)
COc1ccc(NC(=O)c2c(Cl)n(C)c3ccccc23)cc1	GLP1R inv ag inconclusive, HEK293 tox inconclusive
C[C@H]1OC[C@@H](C[N+](C)(C)C)O1	TRHR ag 41
N#CC1=C(N)Oc2c(c(=O)sc3ccccc23)C1c1cccnc1 (stereo unspecified)	TRHR PAM 35
CC12CNCC(C)(CNC1)C2O (stereo unspecified)	none
Cc1ccc(-c2n[nH]c3c2C(c2cccs2)N(c2ccc(Cl)cc2)C3=O)cc1 (stereo unspecified)	GLP1R inv ag 7.9µM, HEK293 tox inconclusive
CC(C)S(=O)(=O)N1Cc2ccccc2-n2nncc2C1	none (no result: TRHR PAM, TRHR ag)
COc1ccc(OC)c2c1CCC1NCCOC21 (stereo unspecified)	none
O=C(Nc1ccc(Br)cc1)c1ccc(F)c(S(=O)(=O)N2CCCc3ccccc32)c1	GLP1R inv ag 3.2µM (no result: GLP-1R agonist)
Cc1cc(OC(=O)N(C)C)nc(SCc2c(Cl)cccc2Cl)n1	GLP1R inv ag 10µM
CCOP(=O)(CCP(=O)(OCC)OCC)OCC.C[CH2][Sn]([Cl])([Cl])[CH2]C	GLP1R inv ag inconclusive, HEK293 tox 13µM (no result: TRHR PAM, TRHR ag)
CC1OC(C[N+](C)(C)C)CC1O (stereo unspecified)	none
Cc1cccc(N=Cc2c(O)n(C)c(=O)n(C)c2=O)c1	none
Fc1ccc(C2=CCN(C(c3ccc(Cl)cc3)c3nnnn3Cc3ccccc3)CC2)cc1 (stereo unspecified)	GLP1R inv ag 5.6µM
CCOC(=O)c1sc(/N=C/c2c(O)n(-c3ccccc3)c(=O)[nH]c2=O)c(C#N)c1C	none
Cc1cc(OC(=O)N(C)C)n(-c2ccccc2)n1	none
CC12CCC3c4ccc(OC(=O)N(CCCl)CCCl)cc4CCC3C1CCC2O (stereo unspecified)	GLP1R inv ag 10µM, HEK293 tox inconclusive (no result: TRHR PAM, TRHR ag)
Cc1nc(N2N=C3/C(=C/c4ccc(F)cc4)CCCC3C2c2ccc(F)cc2)sc1C(=O)N(C)C (stereo unspecified)	GLP1R inv ag 10µM
Nc1cccc(SC2CC(=O)N(c3ccc(Cl)cc3C(=O)c3ccccc3)C2=O)c1 (stereo unspecified)	GLP1R inv ag inconclusive (no result: TRHR PAM, TRHR ag)
CCOC(=O)c1c(C)n(-c2ccc(OC)cc2)c2ccc(O)c(CN(C)C)c12	GLP1R inv ag 5.6µM, HEK293 tox inconclusive
CN(C)C(=O)Oc1c(Cl)cc(Cl)c2ccccc12	GLP1R inv ag 11µM
CCCCCSc1cc(OC)c(CCNC)cc1OC	GLP1R inv ag 4µM, HEK293 tox inconclusive
